Measurements taken from PubChem BioAssay (NCI).
The panel holds about 83,000 compounds, 20% with a hit somewhere; the sample as a whole holds those more often.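 Compound tested at a single concentration for 48 hours in 96-well plates; a percent growth value below 10 was scored as active.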 Activity calls are given as the source filed them.

Columns and labels:
Assay in all cases: NCI-60 one-dose screen, 48 h (100 = growth as untreated, 0 = no growth, -100 = all killed)
Conditions in all cases: 10 µM unless noted
EKVX NSCLC = system: EKVX NSCLC
SN12C renal = system: SN12C renal
UO-31 renal = system: UO-31 renal
TK-10 renal = system: TK-10 renal
ACHN renal = system: ACHN renal
CAKI-1 renal = system: CAKI-1 renal
A498 renal = system: A498 renal
CCRF-CEM leukemia = system: CCRF-CEM leukemia
MOLT-4 leukemia = system: MOLT-4 leukemia
SR leukemia = system: SR leukemia
RPMI-8226 leukemia = system: RPMI-8226 leukemia
OVCAR-8 ovarian = system: OVCAR-8 ovarian
OVCAR-5 ovarian = system: OVCAR-5 ovarian
SK-OV-3 ovarian = system: SK-OV-3 ovarian
IGROV1 ovarian = system: IGROV1 ovarian
OVCAR-3 ovarian = system: OVCAR-3 ovarian
HS 578T breast = system: HS 578T breast
NCI/ADR-RES ovarian = system: NCI/ADR-RES ovarian
T-47D breast = system: T-47D breast
OVCAR-4 ovarian = system: OVCAR-4 ovarian

Measured: growth

N#Cc1cnc2cc(OC[C@H](O)CO)c(NC(=O)CC3CSSC3)cc2c1Nc1ccc(OCc2cccc(F)c2)c(Cl)c1
active: EKVX NSCLC -69.9% | SN12C renal -65.7% | TK-10 renal -70.5% | A498 renal -71.5% | CCRF-CEM leukemia -81.8% | MOLT-4 leukemia -90.1% | SR leukemia -72.6% | RPMI-8226 leukemia -68.9% | OVCAR-8 ovarian -54.6% | OVCAR-5 ovarian -47.8% | SK-OV-3 ovarian -87.5% | IGROV1 ovarian -41.8% | OVCAR-3 ovarian -89.2% | HS 578T breast -44.7% | T-47D breast -61.1%
inactive: UO-31 renal 47.6% | ACHN renal 20.8% | CAKI-1 renal 70.1% | NCI/ADR-RES ovarian 87.8%

O=C(COC(=O)[C@H](C[Se][Se]C[C@H](NC(=O)c1ccc(Br)cc1F)C(=O)OCC(=O)c1ccc(F)cc1)NC(=O)c1ccc(Br)cc1F)c1ccc(F)cc1
active: EKVX NSCLC -69.9% | SN12C renal -100% | UO-31 renal -100% | TK-10 renal -97.6% | ACHN renal -75.7% | CAKI-1 renal -91.4% | A498 renal -2.67% | CCRF-CEM leukemia -56.2% | MOLT-4 leukemia -30% | SR leukemia -39.3% | RPMI-8226 leukemia -44.3% | OVCAR-8 ovarian -100% | OVCAR-5 ovarian -68.7% | SK-OV-3 ovarian -81% | IGROV1 ovarian -100% | OVCAR-3 ovarian -100% | HS 578T breast -16% | NCI/ADR-RES ovarian -82.8% | T-47D breast -67%

O=C(Nc1ccc(Cl)cc1)c1cc2c(cc1O)[nH]c1ccccc12
inactive: EKVX NSCLC 10.8% | SN12C renal 20.1% | UO-31 renal 39.9% | ACHN renal 22.2% | CAKI-1 renal 10.2% | A498 renal 29.8% | CCRF-CEM leukemia 18.1% | OVCAR-4 ovarian 30.6% | SK-OV-3 ovarian 24.4% | IGROV1 ovarian 163% | HS 578T breast 52%
active: TK-10 renal 4.83% | MOLT-4 leukemia -9.5% | SR leukemia 1.22% | RPMI-8226 leukemia -61.6% | OVCAR-8 ovarian 8.57% | OVCAR-3 ovarian 6.34% | NCI/ADR-RES ovarian 0.0543% | T-47D breast -1.88%

Cc1cccc(Cl)c1NC(=O)c1ccc2nc(NC(=O)NC3CC(C)(C)NC(C)(C)C3)sc2c1
inactive: EKVX NSCLC 94.5% | SN12C renal 56.5% | UO-31 renal 88.7% | TK-10 renal 80.2% | ACHN renal 94.9% | CAKI-1 renal 92% | A498 renal 89% | CCRF-CEM leukemia 87.7% | MOLT-4 leukemia 70% | SR leukemia 95.6% | RPMI-8226 leukemia 87.1% | SK-OV-3 ovarian 76.3% | IGROV1 ovarian 65.2% | OVCAR-3 ovarian 99.7% | HS 578T breast 30.8% | NCI/ADR-RES ovarian 118% | T-47D breast 54%

CCN(CC)CCCCNc1c2ccccc2[n+](C)c2c1[nH]c1ccccc12
inactive: UO-31 renal 22.2% | ACHN renal 27.9% | CAKI-1 renal 81% | NCI/ADR-RES ovarian 86.5%
active: EKVX NSCLC -20.3% | SN12C renal -2.39% | TK-10 renal -12.1% | A498 renal -11.8% | CCRF-CEM leukemia -33.1% | MOLT-4 leukemia -4.88% | SR leukemia -37.3% | RPMI-8226 leukemia -42.6% | OVCAR-8 ovarian -11.9% | OVCAR-4 ovarian -2.34% | SK-OV-3 ovarian -11.5% | IGROV1 ovarian -34.2% | OVCAR-3 ovarian -13.6% | HS 578T breast -48.1% | T-47D breast -11.7%

CCOC(=O)C(C(C)=O)c1nc2sc3cc(Cl)ccc3n2c(=N)c1C#N (stereo not given)
inactive: EKVX NSCLC 73.6% | SN12C renal 85.9% | UO-31 renal 76.1% | TK-10 renal 157% | ACHN renal 109% | CAKI-1 renal 91.6% | A498 renal 101% | CCRF-CEM leukemia 163% | MOLT-4 leukemia 44.9% | SR leukemia 60.3% | RPMI-8226 leukemia 97.9% | OVCAR-8 ovarian 80.9% | OVCAR-5 ovarian 114% | SK-OV-3 ovarian 84.6% | IGROV1 ovarian 84.3% | OVCAR-3 ovarian 107% | HS 578T breast 28.8% | NCI/ADR-RES ovarian 87.2% | T-47D breast 77.9%

CN(C)c1nc(-c2ccco2)n2nc(-c3ccco3)cc2n1
inactive: EKVX NSCLC 77% | SN12C renal 93.4% | UO-31 renal 40.5% | TK-10 renal 90.3% | ACHN renal 96.5% | CAKI-1 renal 90.7% | A498 renal 79.9% | CCRF-CEM leukemia 93% | MOLT-4 leukemia 97.3% | SR leukemia 73.8% | RPMI-8226 leukemia 65.1% | OVCAR-8 ovarian 92.8% | OVCAR-5 ovarian 108% | SK-OV-3 ovarian 98.7% | IGROV1 ovarian 72.4% | OVCAR-3 ovarian 92.9% | HS 578T breast 78.1% | NCI/ADR-RES ovarian 90.7% | T-47D breast 38%

COc1cc(/C=C2\COc3ccc(O)cc3C2=O)cc(OC)c1
active: CCRF-CEM leukemia -0.953% | SR leukemia 3.36%
inactive: EKVX NSCLC 94.8% | SN12C renal 21.7% | UO-31 renal 63.1% | TK-10 renal 93.6% | ACHN renal 48.9% | CAKI-1 renal 68.4% | A498 renal 101% | MOLT-4 leukemia 31.3% | OVCAR-8 ovarian 40.4% | OVCAR-5 ovarian 73.7% | OVCAR-4 ovarian 93.4% | SK-OV-3 ovarian 91.7% | IGROV1 ovarian 73.2% | OVCAR-3 ovarian 37.1% | HS 578T breast 77.4% | NCI/ADR-RES ovarian 65.8% | T-47D breast 60.3%
